Experimental data from the supplement of paper PMC7411054.
Structures can show the parent of a compound that is named as a salt.

Experiments:
Details in all cases: treatment time: 24 h
A549-ACTB-RAB5A [1] = test: lowest phenotypically active concentration; higher = less potent
Outline: (§1)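 Live-cell features were measured per well and normalised to solvent control wells after fifteen gene-edited A549, HepG2 and WPMY1 reporter lines had been treated for 24 h at 0.3, 1, 3 or 9 µM in four wells each. A condition was deviating when ≥3 of 4 wells sat beyond the 95th percentile of control Euclidean distances. It was reproducible when the median replicate Pearson correlation exceeded the 95th percentile of non-replicates. Phenotypic activity demanded both.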

A549-CANX-COX4 [2] = test: as above
Outline: as §1

A549-GM130-SQSTM1 [3] = test: as above
Outline: as §1

A549-TP53BP1-CLTA [4] = test: as above
Outline: as §1

A549-TUBA1B-RELA [5] = test: as above
Outline: as §1

HepG2-GM130-SQSTM1 [6] = test: as above
Outline: as §1

A549-ACTB-RAB5A [7] = test: phenotypically active (imaging signature differs from DMSO and reproducible) at any of 0.3-9 uM (binary (1 = active, 0 = inactive)); higher = active
Outline: as §1

A549-CANX-COX4 [8] = test: as above
Outline: as §1

A549-GM130-SQSTM1 [9] = test: as above
Outline: as §1

A549-TP53BP1-CLTA [10] = test: as above
Outline: as §1

A549-TUBA1B-RELA [11] = test: as above
Outline: as §1

HepG2-ACTB-RAB5A = test: as above
Outline: as §1

HepG2-CANX-COX4 = test: as above
Outline: as §1

HepG2-GM130-SQSTM1 [12] = test: as above
Outline: as §1

HepG2-TP53BP1-CLTA = test: as above
Outline: as §1

HepG2-TUBA1B-RELA = test: as above
Outline: as §1

WPMY1-CANX-COX4 = test: as above
Outline: as §1

WPMY1-GM130-SQSTM1 = test: as above
Outline: as §1

WPMY1-TP53BP1-CLTA = test: as above
Outline: as §1

WPMY1-TUBA1B-RELA = test: as above
Outline: as §1

SMILES	lowest phenotypically active concentration (A549-ACTB-RAB5A [1]) [µM]	lowest phenotypically active concentration (A549-CANX-COX4 [2]) [µM]	lowest phenotypically active concentration (A549-GM130-SQSTM1 [3]) [µM]	lowest phenotypically active concentration (A549-TP53BP1-CLTA [4]) [µM]	lowest phenotypically active concentration (A549-TUBA1B-RELA [5]) [µM]	lowest phenotypically active concentration (HepG2-GM130-SQSTM1 [6]) [µM]	phenotypically active (A549-ACTB-RAB5A [7])	phenotypically active (A549-CANX-COX4 [8])	phenotypically active (A549-GM130-SQSTM1 [9])	phenotypically active (A549-TP53BP1-CLTA [10])	phenotypically active (A549-TUBA1B-RELA [11])	phenotypically active (HepG2-ACTB-RAB5A)	phenotypically active (HepG2-CANX-COX4)	phenotypically active (HepG2-GM130-SQSTM1 [12])	phenotypically active (HepG2-TP53BP1-CLTA)	phenotypically active (HepG2-TUBA1B-RELA)	phenotypically active (WPMY1-CANX-COX4)	phenotypically active (WPMY1-GM130-SQSTM1)	phenotypically active (WPMY1-TP53BP1-CLTA)	phenotypically active (WPMY1-TUBA1B-RELA)
CC1=C(C(=O)Nc2cc3cn[nH]c3cc2F)C(c2ccc(C(F)(F)F)cc2)CC(=O)N1 (stereo not given)	≤ 0.3	1	1	≤ 0.3	≤ 0.3	≤ 0.3	1 (active)	1 (active)	1 (active)	1 (active)	1 (active)	1 (active)	1 (active)	1 (active)	1 (active)	1 (active)	1 (active)	1 (active)	1 (active)	1 (active)
CN1CC[C@H](c2c(O)cc(O)c3c(=O)cc(-c4ccccc4Cl)oc23)[C@H](O)C1 [Flavopiridol hydrochloride]	≤ 0.3	≤ 0.3	≤ 0.3	≤ 0.3	≤ 0.3	≤ 0.3	1 (active)	1 (active)	1 (active)	1 (active)	1 (active)	1 (active)	1 (active)	1 (active)	1 (active)	1 (active)	1 (active)	1 (active)	1 (active)	1 (active)
Cc1ccc(-n2nc(C(C)(C)C)cc2NC(=O)Nc2ccc(OCCN3CCOCC3)c3ccccc23)cc1	3	9	3	9	3	3	1 (active)	1 (active)	1 (active)	1 (active)	1 (active)	1 (active)	1 (active)	1 (active)	1 (active)	1 (active)	1 (active)	1 (active)	1 (active)	1 (active)
Nc1nccc2c1ncn2[C@@H]1C=C(CO)[C@@H](O)[C@H]1O [3-Deazaneplanocin A hydrochloride]	≤ 0.3	1	3	≤ 0.3	3	1	1 (active)	1 (active)	1 (active)	1 (active)	1 (active)	1 (active)	1 (active)	1 (active)	1 (active)	1 (active)	1 (active)	1 (active)	1 (active)	1 (active)
Nc1cccc(-c2cc3c(Oc4cccc(O)c4)ncnc3[nH]2)c1	1	1	9	1	1	3	1 (active)	1 (active)	1 (active)	1 (active)	1 (active)	1 (active)	1 (active)	1 (active)	1 (active)	1 (active)	1 (active)	1 (active)	1 (active)	1 (active)
COc1cc2nc(N3CCCN(C)CC3)nc(NC3CCN(Cc4ccccc4)CC3)c2cc1OC	≤ 0.3	1	≤ 0.3	1	≤ 0.3	≤ 0.3	1 (active)	1 (active)	1 (active)	1 (active)	1 (active)	1 (active)	1 (active)	1 (active)	1 (active)	1 (active)	1 (active)	1 (active)	1 (active)	1 (active)
Oc1cccc(-c2nc(N3CCOCC3)c3oc4ncccc4c3n2)c1 [PI 103 hydrochloride]	≤ 0.3	≤ 0.3	≤ 0.3	≤ 0.3	≤ 0.3	≤ 0.3	1 (active)	1 (active)	1 (active)	1 (active)	1 (active)	1 (active)	1 (active)	1 (active)	1 (active)	1 (active)	1 (active)	1 (active)	1 (active)	1 (active)
Fc1ccccc1CNCc1ccc(-c2ccnc3[nH]ccc23)cc1 [OXA 06 dihydrochloride]	≤ 0.3	1	3	1	1	≤ 0.3	1 (active)	1 (active)	1 (active)	1 (active)	1 (active)	1 (active)	1 (active)	1 (active)	1 (active)	1 (active)	1 (active)	1 (active)	1 (active)	1 (active)
CON(C)C(=O)N1N=C(c2cc(F)ccc2F)S[C@@]1(CCCN)c1ccccc1 [ARRY 520 trifluoroacetate]	≤ 0.3	≤ 0.3	≤ 0.3	≤ 0.3	≤ 0.3	≤ 0.3	1 (active)	1 (active)	1 (active)	1 (active)	1 (active)	1 (active)	1 (active)	1 (active)	1 (active)	1 (active)	1 (active)	1 (active)	1 (active)	1 (active)
COc1cc2nc(-c3cc(F)ccc3O)nc(N[C@@H]3CNC[C@H]3C(C)(C)O)c2cc1OC	3	9	9	9	9	1	1 (active)	1 (active)	1 (active)	1 (active)	1 (active)	1 (active)	1 (active)	1 (active)	1 (active)	1 (active)	1 (active)	1 (active)	1 (active)	1 (active)
Cc1cc(Nc2cc(N3CCN(C)CC3)nc(Sc3ccc(NC(=O)C4CC4)cc3)n2)[nH]n1	≤ 0.3	≤ 0.3	≤ 0.3	≤ 0.3	≤ 0.3	≤ 0.3	1 (active)	1 (active)	1 (active)	1 (active)	1 (active)	1 (active)	1 (active)	1 (active)	1 (active)	1 (active)	1 (active)	1 (active)	1 (active)	1 (active)
CNC(=O)c1ccccc1Sc1ccc2c(/C=C/c3ccccn3)n[nH]c2c1 [Axitinib]	1	9	1	3	1	3	1 (active)	1 (active)	1 (active)	1 (active)	1 (active)	1 (active)	1 (active)	1 (active)	1 (active)	1 (active)	1 (active)	1 (active)	1 (active)	1 (active)
O=C(O)c1ccc(Nc2ncc3c(n2)-c2ccc(Cl)cc2C(c2c(F)cccc2F)=NC3)cc1	≤ 0.3	≤ 0.3	≤ 0.3	≤ 0.3	≤ 0.3	≤ 0.3	1 (active)	1 (active)	1 (active)	1 (active)	1 (active)	1 (active)	1 (active)	1 (active)	1 (active)	1 (active)	1 (active)	1 (active)	1 (active)	1 (active)
COc1cc2c(cc1-c1c(C)noc1C)ncc1[nH]c(=O)n([C@H](C)c3ccccn3)c12 [I-BET 151 dihydrochloride]	1	3	1	3	1	3	1 (active)	1 (active)	1 (active)	1 (active)	1 (active)	1 (active)	1 (active)	1 (active)	1 (active)	1 (active)	1 (active)	1 (active)	1 (active)	1 (active)
COc1ccc(S(=O)(=O)N(CCO)c2ccccc2CN(C)C/C=C/c2ccc(Cl)cc2)cc1	3	9	3	9	3	9	1 (active)	1 (active)	1 (active)	1 (active)	1 (active)	1 (active)	1 (active)	1 (active)	1 (active)	1 (active)	1 (active)	1 (active)	1 (active)	1 (active)
NC1(C(=O)N[C@@H](CCO)c2ccc(Cl)cc2)CCN(c2ncnc3[nH]ccc23)CC1	≤ 0.3	1	1	1	3	1	1 (active)	1 (active)	1 (active)	1 (active)	1 (active)	1 (active)	1 (active)	1 (active)	1 (active)	1 (active)	1 (active)	1 (active)	1 (active)	1 (active)
CN[C@H]1CC[C@@H](c2ccc(Cl)c(Cl)c2)c2ccccc21 [sertraline]	1	9	3	9	1	3	1 (active)	1 (active)	1 (active)	1 (active)	1 (active)	1 (active)	1 (active)	1 (active)	1 (active)	1 (active)	1 (active)	1 (active)	1 (active)	1 (active)
CO[C@H]1C=CC=C(C)C(=O)NC2=CC(=O)C(NCCN(C)C)=C(C[C@@H](C)C[C@H](OC)[C@H](O)[C@@H](C)C=C(C)[C@@H]1OC(N)=O)C2=O [17-DMAG hydrochloride]	≤ 0.3	≤ 0.3	≤ 0.3	≤ 0.3	≤ 0.3	≤ 0.3	1 (active)	1 (active)	1 (active)	1 (active)	1 (active)	1 (active)	1 (active)	1 (active)	1 (active)	1 (active)	1 (active)	1 (active)	1 (active)	1 (active)
O=C(CCCCCCC(=O)Nc1cccnc1)NO [Pyroxamide]	3	3	3	9	9	3	1 (active)	1 (active)	1 (active)	1 (active)	1 (active)	1 (active)	1 (active)	1 (active)	1 (active)	1 (active)	1 (active)	1 (active)	1 (active)	1 (active)
CNC(=O)Nc1ccc(-c2nc(N3CC4CCC(C3)O4)c3cnn(C4CCC5(CC4)OCCO5)c3n2)cc1	≤ 0.3	≤ 0.3	≤ 0.3	≤ 0.3	≤ 0.3	≤ 0.3	1 (active)	1 (active)	1 (active)	1 (active)	1 (active)	1 (active)	1 (active)	1 (active)	1 (active)	1 (active)	1 (active)	1 (active)	1 (active)	1 (active)
CCC1(O)CC2CN(CCc3c([nH]c4ccccc34)C(C(=O)OC)(c3cc4c(cc3OC)N(C)C3C(O)(C(=O)OC)C(OC(C)=O)C5(CC)C=CCN6CCC43C65)C2)C1 (stereo not given) [Vinblastine sulfate]	≤ 0.3	≤ 0.3	≤ 0.3	≤ 0.3	≤ 0.3	≤ 0.3	1 (active)	1 (active)	1 (active)	1 (active)	1 (active)	1 (active)	1 (active)	1 (active)	1 (active)	1 (active)	1 (active)	1 (active)	1 (active)	1 (active)
COc1ccc2cc1Oc1ccc(cc1)C[C@H]1c3cc(c(OC)cc3CCN1C)Oc1c(OC)c(OC)cc3c1[C@H](C2)N(C)CC3 [Tetrandrine]	≤ 0.3	1	≤ 0.3	1	≤ 0.3	≤ 0.3	1 (active)	1 (active)	1 (active)	1 (active)	1 (active)	1 (active)	1 (active)	1 (active)	1 (active)	1 (active)	1 (active)	1 (active)	1 (active)	1 (active)
